Sampled rows, rich in hits. Any-hit rate of the full collection: about 1.7%.
Y pestis TopoI: blocks Yersinia pestis topoisomerase I activity; AID 504884; Y. pestis Topo-I cleavage product accumulation, plate reader; activity, % at 10 µM; hit rate 0.064% among 360,000; in the data active = activity above about 50%, passing the limit was not always enough
PriA SSB inh: K. pneumoniae PriA-SSBct interaction inhibition; AlphaScreen SSBct-PriA binding, biotinylated peptide; inhibition, % at 33 µM; hit rate 0.6% among 430,000; in the data active = inhibition mostly above about 37%, no sharp cut-off; inactive = mostly below about 20%;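 note: plate controls were negative control peptide for no effect and reference peptide for full effect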
PrP 5UTR inh: inhibition of PrP 5' UTR reporter expression. inhibition, % (test concentration not listed). hit rate 0.35% among 340,000. cell-based PrP 5' UTR mRNA reporter, plate reader; in the data active = inhibition above about 52%; note: 0 = median of the neutral control wells
PfHsp40 yeast: restores yeast growth despite PfHsp40 toxicity; AID 504582; hit rate 0.68% among 340,000; S. cerevisiae expressing PfHsp40, growth rescue, ATP luminescence; growth rescue, % at 12.5 µM; in the data active = growth rescue above about 28%, passing the limit was not always enough;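 note: yeast W303a lacking pdr1 and pdr3 grown in galactose medium; growth measured after three days at 30 °C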
BJeLR viability: kills HRASV12-expressing BJeLR cells; hit rate 0.17% among 300,000; inhibition, % (concentration not given with the values); AID 1554; BJeLR (HRASV12) viability, CellTiter-Glo ATP luminescence, 48 h; in the data active = inhibition above about 50%
PrPC surface inh: cell surface PrPC inhibition, primary TR-FRET screen; P04156; TR-FRET read-out; inhibition, % at 13.8 µM; hit rate 0.43% among 370,000; AID 720596; in the data active = inhibition above about 24%; note: 0% = median of the test wells and 100% = reference compound wells
An asterisk follows results filed as active.

Results for N#Cc1nc(-c2ccccc2F)oc1N1CCCC1 ?
Y pestis TopoI: 3; PriA SSB inh: 2; PrP 5UTR inh: -9; PfHsp40 yeast: -1; BJeLR viability: 19; PrPC surface inh: 6

Results for O=C(Nc1ccc(-c2ccc3nnc(-c4ccccn4)n3n2)cc1)c1ccc(Cl)nc1 ?
PriA SSB inh: 1

What do the screens show for `Cc1onc(-c2ccccc2)c1C(=O)NNC(=O)c1ccccc1O`?
Y pestis TopoI: -3; PriA SSB inh: -9; PrP 5UTR inh: 0; PfHsp40 yeast: 68*; BJeLR viability: 3; PrPC surface inh: -7

Results for CC(=O)c1ccc(NC(=O)CO/N=C(\C)c2cccs2)cc1 ?
Y pestis TopoI: 6; PrP 5UTR inh: 2; PfHsp40 yeast: 0; BJeLR viability: 15; PrPC surface inh: 4

How did Cc1ccc(C(=O)O)cc1NC(=S)NC(=O)c1ccc(-c2ccccc2)cc1 do in these assays?
Y pestis TopoI: 5; PriA SSB inh: -14; PrP 5UTR inh: -11; PfHsp40 yeast: 113*; BJeLR viability: 9; PrPC surface inh: 6

Results for O=C1NC(=S)N(C2CC2)C(=O)/C1=C/c1ccc2c(c1)CCN2CCCCl ?
Y pestis TopoI: -7; PriA SSB inh: -5; PrP 5UTR inh: -17; PfHsp40 yeast: 63*; BJeLR viability: 4; PrPC surface inh: -5

Results for Cc1cc(I)ccc1NC(=O)CSc1cccc2cccnc12 ?
PriA SSB inh: 45

How did Cc1ccc(Cn2nnc(C(=O)Nc3cc(C)ccc3C)c2N)cc1 do in these assays?
Y pestis TopoI: 8; PriA SSB inh: -25; PrP 5UTR inh: -7; PfHsp40 yeast: 1; BJeLR viability: -12; PrPC surface inh: 3

How did Oc1cc2c(cc1CN1CCc3ccccc3C1)OCO2 do in these assays?
Y pestis TopoI: 9; PriA SSB inh: 8; PrP 5UTR inh: -17; PfHsp40 yeast: 0; BJeLR viability: -1; PrPC surface inh: -7

What do the screens show for `O=C(O)CSc1c(-c2ccccc2)[nH]c2ccccc12`?
Y pestis TopoI: -9; PriA SSB inh: 16; PrP 5UTR inh: -3; PfHsp40 yeast: -1; BJeLR viability: -6; PrPC surface inh: 1

Results for Cc1cc(C)c(C(=O)CN2C(=O)NC3(CCCCCC3)C2=O)cc1C ?
Y pestis TopoI: 5; PriA SSB inh: -20; PrP 5UTR inh: -43; PfHsp40 yeast: 52*; BJeLR viability: 11; PrPC surface inh: 6

How did CCOC(=O)c1cnc(-n2nc(C)cc2C)nc1NCCc1ccccc1 do in these assays?
Y pestis TopoI: 4; PriA SSB inh: -19; PrP 5UTR inh: -12; PfHsp40 yeast: 65*; BJeLR viability: 9; PrPC surface inh: 9

How did Cc1noc(C)c1CC(=O)NCCn1nc(C(F)(F)F)n(C)c1=O do in these assays?
PriA SSB inh: -14

Results for O=C(COc1cccc(C(F)(F)F)c1)NCCOc1cc(N2CCCCC2)ncn1 ?
PriA SSB inh: -18

What do the screens show for `Cc1ccc(NC(=S)Nc2cccc3cnccc23)cc1C`?
Y pestis TopoI: -1; PriA SSB inh: 22; PrP 5UTR inh: -20; PfHsp40 yeast: 377*; BJeLR viability: 6; PrPC surface inh: 0

What do the screens show for `COc1cccc(C(C)(O)c2nc(-c3cccc(C(=O)O)c3)cs2)c1` (stereo not drawn)?
Y pestis TopoI: 1; PrPC surface inh: -4

How did Cc1ccc(-n2sc3ccccc3c2=O)cc1 do in these assays?
Y pestis TopoI: 4; PriA SSB inh: 10; PrP 5UTR inh: -45; PfHsp40 yeast: 80*; BJeLR viability: 1; PrPC surface inh: 2

How did CCCN1CCCc2cc(CCNC(=O)c3cccc(OC)c3)ccc21 do in these assays?
PriA SSB inh: 61*

Results for CSc1ccc2c(c1)N(CCC1CCCCN1C)c1ccccc1S2 (stereo not drawn) ?
Y pestis TopoI: -20; PriA SSB inh: 40*; PrP 5UTR inh: -4; PfHsp40 yeast: 1; BJeLR viability: 8; PrPC surface inh: -16

How did Cc1cc(Cl)ccc1OC(C)C(=O)Nc1ccc(C(=O)Nc2ccccc2C(=O)O)cc1 (stereo not drawn) do in these assays?
Y pestis TopoI: 14; PriA SSB inh: 3; PrP 5UTR inh: -11; PfHsp40 yeast: 52*; BJeLR viability: -3; PrPC surface inh: 4

Results for O=C(CN1/C(=C(/O)c2ccccc2)C(=O)c2ccccc2S1(=O)=O)c1ccccc1 ?
Y pestis TopoI: 2; PrP 5UTR inh: -19; PfHsp40 yeast: 80*; BJeLR viability: 5; PrPC surface inh: -7

How did COc1ccc(SCCC(=O)Nc2ccc3sccc3c2)cc1 do in these assays?
PriA SSB inh: 43*

Results for CN1C(=O)c2ccc(NC(=O)CS(=O)(=O)c3ccccc3)cc2C1=O ?
PriA SSB inh: -2

Results for CC12CCC(C/C1=N/OC(=O)c1ccc(Cl)c([N+](=O)[O-])c1)C2(C)C (stereo not drawn) ?
PriA SSB inh: -12

How did COc1cc(OC)cc(C(=O)NCCc2ccc3c(c2)CCCN3C)c1 do in these assays?
PriA SSB inh: 59*

Results for Cc1cccc(OP(=O)(Nc2cccnc2)Oc2cccc(C)c2)c1 ?
Y pestis TopoI: 20; PriA SSB inh: -3; PrP 5UTR inh: -13; PfHsp40 yeast: 1; BJeLR viability: 1; PrPC surface inh: 3

Results for COc1cccc(NC(=O)CSc2cccc3cccnc23)c1 ?
PriA SSB inh: 21

Results for COC(=O)c1ccc(C2C(Oc3ccc(OC)cc3)C(=O)N2CCc2ccc(F)cc2)cc1 (stereo not drawn) ?
Y pestis TopoI: 67*; PriA SSB inh: 9; PrP 5UTR inh: -10; PfHsp40 yeast: 0; BJeLR viability: 2; PrPC surface inh: -2

What do the screens show for `Cc1ccc(Cl)c(OC(=O)c2ccc(N3CCOCC3)c([N+](=O)[O-])c2)c1`?
Y pestis TopoI: 0; PriA SSB inh: 45*; PrP 5UTR inh: 4; PfHsp40 yeast: 1; BJeLR viability: 6; PrPC surface inh: 0

Results for C/C(=N\NC(=O)c1ccccc1)C1C(=O)c2ccccc2C1=O ?
PriA SSB inh: 18

How did COc1ccc(-c2cnc(SCC(=O)Nc3ccccc3)n2-c2ccccc2C)cc1 do in these assays?
PriA SSB inh: 44*

Results for CCN(CC)c1ccc(/C=N/NC(=O)CN2CCCc3ccccc32)cc1 ?
Y pestis TopoI: 14; PrP 5UTR inh: -38; PfHsp40 yeast: 0; BJeLR viability: -7; PrPC surface inh: 3

What do the screens show for `N#Cc1c(Nc2ccccc2)[n+]([O-])c2ccc(Cl)cc2[n+]1[O-]`?
Y pestis TopoI: -7; PriA SSB inh: 28; PrP 5UTR inh: 12; PfHsp40 yeast: 69*; PrPC surface inh: -8

What do the screens show for `O=C(COC(=O)CNS(=O)(=O)c1ccc2ccccc2c1)Nc1ccccc1Sc1ccccc1`?
Y pestis TopoI: 62*; PriA SSB inh: -18; PrP 5UTR inh: -10; PfHsp40 yeast: 1; BJeLR viability: -5; PrPC surface inh: 1

What do the screens show for `O=C(COc1ccc(Cl)cc1Cl)Nc1ccc(S(=O)(=O)N2CCOCC2)cc1`?
PriA SSB inh: 60*

How did Cc1ccc(CNC(=O)c2c(-c3ccccc3Cl)noc2C)cc1 do in these assays?
Y pestis TopoI: -8; PriA SSB inh: 6; PrP 5UTR inh: 13; PfHsp40 yeast: 0; BJeLR viability: 1; PrPC surface inh: -4

How did COc1ccc(-c2cc3ccccc3n2CC(O)Cn2nc(C)cc2C)cc1 (stereo not drawn) do in these assays?
Y pestis TopoI: -2; PriA SSB inh: 47*; PrP 5UTR inh: 4; PfHsp40 yeast: 0; BJeLR viability: -11; PrPC surface inh: 5

What do the screens show for `CC1CCN(C2=C(NS(=O)(=O)c3ccc(Cl)cc3)C(=O)c3ccccc3C2=O)CC1`?
Y pestis TopoI: -12; PriA SSB inh: -12; PrP 5UTR inh: -19; PfHsp40 yeast: 0; BJeLR viability: 14; PrPC surface inh: -15

Assay outcomes: PubChem, several laboratories
